Source: the supplement of paper PMC13380429

Test system: Vero E6 infected with SARS-CoV-2
Test: inhibition of SARS-CoV-2 cytopathic effect; higher = more antiviral protection, active = above 15
Settings: 48 h

Measured: inhibition of SARS-CoV-2 cytopathic effect

CC(=O)OCC(=O)[C@H]1CC[C@H]2[C@@H]3CC[C@H]4C[C@H](O)CC[C@]4(C)[C@H]3C(=O)C[C@]12C [alfadolone-acetate]
inactive: 1 nM 3.28% | 8.33 nM 3.18% | 100 nM 2.11% | 833.33 nM 1.64% | 10000 nM -4.57%

COc1ccc(NS(=O)(=O)c2sc3ccc(Cl)cc3c2C)cc1N1CCNCC1
inactive: 1 nM 0.93% | 8.33 nM 3.35% | 100 nM 0.86% | 833.33 nM 3.23% | 10000 nM -3.32%

CCn1cc(C(=O)O)c(=O)c2ccc(C)nc21 [nalidixic-acid]
inactive: 1 nM 0.83% | 8.33 nM 1.11% | 100 nM 0.89% | 833.33 nM 0.77% | 10000 nM -0.57%

COc1ccc(/C=C/C(=O)O)cc1 [trans-4-methoxycinnamic-acid]
inactive: 1 nM 1.02% | 8.33 nM -0.31% | 100 nM -1.64% | 833.33 nM -0.87% | 10000 nM -1.56%

C[C@]12CC[C@H]3[C@@H](CCC4=CC(=O)CC[C@@]43C)[C@@H]1CC[C@@H]2O
inactive: 1 nM 0.04% | 8.33 nM 2.66% | 100 nM 3.91% | 833.33 nM -1.25% | 10000 nM -0.6%

NS(=O)(=O)c1cc2c(cc1Cl)N=CNS2(=O)=O [chlorothiazide]
inactive: 1 nM 0.29% | 8.33 nM 0% | 100 nM -0.95% | 833.33 nM -0.05% | 10000 nM -0.76%

O=C(Cn1ccnc1[N+](=O)[O-])NCCO [etanidazole]
inactive: 1 nM 0.32% | 8.33 nM 0.33% | 100 nM 4.88% | 833.33 nM -1.27% | 10000 nM -0.88%

COc1ccc2cccc(N3CCN(CCNC(=O)c4ccc(F)cc4)CC3)c2c1
inactive: 1 nM -1.86% | 8.33 nM -0.57% | 100 nM 0.77% | 833.33 nM 0.7% | 10000 nM -3.37%

CCOC(=O)c1ccc(NC2CCCCC2)c(N)c1 [ferrostatin-1]
inactive: 1 nM 0.05% | 8.33 nM 3.56% | 100 nM 2.61% | 833.33 nM 2.6% | 10000 nM 2.1%

CCOC(=O)c1ncn2c1CN(C)C(=O)c1cc(F)ccc1-2 [flumazenil]
inactive: 1 nM -5.56% | 8.33 nM -4.56% | 100 nM -4.89% | 833.33 nM -4.65% | 10000 nM -1.96%

O=C(/C=C/c1cccc(S(=O)(=O)Nc2ccccc2)c1)NO [belinostat]
inactive: 1 nM -1.11% | 8.33 nM 0.41% | 100 nM -1.26% | 833.33 nM -13.7% | 10000 nM -27.1%

CC(=O)O[C@@]12CO[C@@H]1C[C@H](O)[C@@]1(C)C(=O)[C@H](O)C3=C(C)[C@@H](O)C[C@@](O)([C@@H](OC(=O)c4ccccc4)[C@H]21)C3(C)C [10-deacetylbaccatin]
inactive: 1 nM -0.5% | 8.33 nM 0.94% | 100 nM -1.67% | 833.33 nM -4.55% | 10000 nM -2.63%

CC(CN(C)C)CN1c2ccccc2CCc2ccccc21 (stereo not given) [trimipramine]
inactive: 1 nM -3.96% | 8.33 nM -0.87% | 100 nM -0.5% | 833.33 nM -2.02% | 10000 nM -3.88%

O=C(NC[C@H](O)CN1CCc2ccccc2C1)c1cc(NC2COC2)ncn1
inactive: 1 nM -3.14% | 8.33 nM -1.3% | 100 nM -2.1% | 833.33 nM -3.82% | 10000 nM -1.65%

C/C(=C\C(=O)OCCCCCCCCC(=O)O)C[C@@H]1OC[C@H](C[C@@H]2O[C@H]2[C@@H](C)[C@H](C)O)[C@@H](O)[C@H]1O [mupirocin]
inactive: 1 nM -1.43% | 8.33 nM -0.61% | 100 nM 0.52% | 833.33 nM 2.09% | 10000 nM 1.36%

c1ccc(-c2ccc(CNc3nc(-c4ccccn4)nnc3-c3ccccc3)cc2)cc1
inactive: 1 nM 1.58% | 8.33 nM 0.74% | 100 nM -1.15% | 833.33 nM -4.89% | 10000 nM -14.7%

O=C1CCCN1CC#CCN1CCCC1 [oxotremorine-sesquifumarate]
inactive: 1 nM 0.81% | 8.33 nM 2.23% | 100 nM 4.01% | 833.33 nM 3.15% | 10000 nM 0.96%

C[C@]12CCC(=O)C=C1CC[C@@H]1[C@@H]2[C@@H](O)C[C@@]2(C)[C@H]1CC[C@]2(O)C(=O)CO [hydrocortisone]
inactive: 1 nM -3.82% | 8.33 nM -3.12% | 100 nM -3.55% | 833.33 nM -4.8% | 10000 nM -3.51%

COc1ccccc1N1CCN(CC(O)COc2cc(OC)c(OC)c(OC)c2)CC1 (stereo not given) [enciprazine]
inactive: 1 nM 0.76% | 8.33 nM 1.14% | 100 nM 0.33% | 833.33 nM -0.53% | 10000 nM -2.4%

Cc1ccc(C(=O)N(CCCN)[C@@H](c2oc3cc(Cl)ccc3c(=O)c2Cc2ccccc2)C(C)C)cc1
inactive: 1 nM 1.81% | 8.33 nM -1.04% | 100 nM -0.8% | 833.33 nM -2.79% | 10000 nM -24.6%
